From ChEMBL document CHEMBL3988442, “University of Dundee, Small-Polar-MMV Screening Library” (2021) come the findings set out here.

Screen size: about 38,000 compounds; about 1,200 (3.2%) showed an effect of 50% or more. The median lay at about -58%. For the sample, strong results were picked, then their nearest neighbours and some compounds at random.

The assay deals with Plasmodium falciparum. The experiment in a line: Calibr Malaria Delayed Death Assay SOP. It is filed as functional, organism-based. Further details: scale not given: in the data most compounds retested in dose-response had high values. To be noted: concentration 4.99e-06 (unit not given; other assays of the set use mol/L).
Regarding `O=C(NCc1cccs1)[C@@H]1CC[C@@H]2[C@@H](CCN2C2CCOCC2)O1.O=C(O)C(F)(F)F`, the “Percent Effect” value was -51.06%.
The same measure for `Cc1nc2c(c(NCC(O)c3ccccc3Cl)n1)CCNCC2` (centres undefined): 26.14%; for `CCC(=O)N(C)C1CCN(Cc2ncc(C)c(OC)c2C)CC1`: -107.4%.
The result for `CC(C)N(C)Cc1cnc2n1CCN(C(=O)c1cccs1)C2` reads 60.68%; that for `CCOc1ccc(S(=O)(=O)N(CCOC)Cc2ccncc2)cc1F`, -28.24%.
As for `O=C1CC(c2ccncc2)C2(CCN(Cc3cccnc3)CC2)N1` (centres undefined), the “Percent Effect” value is recorded as -62.4%.
The same measure for `Cc1ncsc1C(=O)NC1CCN(CC(N)=O)CC1`: -67.12%.
For the compound `CC(C(=O)Nc1ccc(N2CCCCC2)nc1)n1ccnc1` (centres undefined), the “Percent Effect” value was -81.15%.
The result for `O=C(Nc1nc2c(s1)CN(S(=O)(=O)C1CC1)CC2)c1ccsc1` reads -79.83%.
The result for `CCN1CCN(c2ccc(NC(C)c3nc(C(C)C)no3)c(C)c2)CC1` (centres undefined) reads -29.45%.
The same measure for `Cc1cc(C)c(Cn2cncn2)cc1CN1CCC(CN)C1` (centres undefined): 68.64%.
For the compound `CCCNC(=O)c1c(-n2cnnn2)sc2c1CCC2`, the “Percent Effect” value was -55.33%.
The result for `COC1CN(C(=O)NCC(N)=O)CCC(=O)N(C)c2ccccc21` (centres undefined) reads -44.55%; that for `Cc1ccc(N2CCC3(CCN(Cc4ccccn4)CC3)CC2)nn1`, -24.83%; that for `CC(C)c1cc(NC(=O)c2ccc([S+]([O-])C(C)C)cc2)[nH]n1` (centres undefined), -180.3%.
The same measure for `O=C(NCC1(O)CCOC1)NCC1(c2ccccc2Cl)CC1` (centres undefined): 1.417%; for `O=C(Cc1cccc(Cl)c1)N[C@@H]1CCNC[C@H]1O`: -79.06%.
Turning to `Cc1nc(-c2cccc(C(=O)O)c2)cc(C2CCCN(C(C)C)C2)n1` (centres undefined), the “Percent Effect” value was -116.2%.
The same measure for `Cc1cccnc1[C@H](C)NC(=O)c1cccc(CC2CCNCC2)c1`: 7.759%.
The result for `O=C(NCCN1CCCCC1)c1nc(-c2cccc3[nH]ccc23)no1` reads 15.88%; that for `CN(Cc1ccccc1)CC1CC2(CO1)CN(Cc1cnn(C)c1)C2` (centres undefined), 50.64%; that for `CCCC(O)CN1CCC(=O)N(C)Cc2cc(F)ccc21` (centres undefined), -57.01%.
Take `CC(C)CN1CCCC2(CCN(c3ccccn3)C2)C1.O=C(O)C(F)(F)F` (centres undefined): the “Percent Effect” value was found to be 70.33%.
The result for `O=C(NCC1CCOCC1)c1cc(-c2ccc3c(c2)CCO3)n[nH]1` reads -4.569%; that for `CS(=O)(=O)C1(C(=O)NC2CCc3nccn3C2)CCCC1` (centres undefined), -116.8%.
For the compound `CN(C)[C@H]1CCCCN(C(=O)COCc2nc3cc(F)ccc3[nH]2)C1`, the “Percent Effect” value is given as -11.74%.
The same measure for `COc1cccnc1-c1ccc(F)c2c1OC(CN)C2` (centres undefined): 57.41%; for `COc1ccccc1N1CCC(CNCc2cccc(C#N)c2)C1` (centres undefined): 0.8345%.
Consider `Oc1ccccc1CN1CCCCCC1c1cccs1` (centres undefined), for which the “Percent Effect” value is -50.57%.
For `CC(C)OCc1noc(C2CCCOC2)n1` (centres undefined), the “Percent Effect” value is given as -85.93%.
The same measure for `CCC(CC)C(=O)NCCC(=O)N1CCN(c2ccccn2)CC1`: -127.9%; for `Cc1cccc(CN2C[C@@H]3CCCO[C@@H]3[C@H](NS(C)(=O)=O)C2)n1`: -67.26%; for `CN1CCC(N(C)C[C@H]2CC[C@@H](Cc3cccc(O)c3)O2)CC1`: 56.23%.
For `O=C(CN1CCCC(c2ccn[nH]2)C1)Nc1nc2c(s1)CCC2` (centres undefined), the “Percent Effect” value amounted to 89.1%.
For `CC(=O)c1ccc(Nc2nc(N)nc3c2nc(C)n3C)cc1`, the “Percent Effect” value was -204.1%.
The result for `CN(C)CC1(O)CCN(S(=O)(=O)c2ccc(Cl)cc2)C1` (centres undefined) reads 40.17%; that for `C[C@]1(O)CN(CCO)CC[C@@H]1Oc1cccc(F)c1`, 63.55%.
For `Cc1ncc2c(n1)CN(CC(=O)Nc1cc(C)on1)CC2`, the “Percent Effect” value was determined as -14.27%.
The same measure for `CC(C)Oc1cccc(CN2CCC(C(C)N3CCOCC3)CC2)c1` (centres undefined): 55.35%; for `N#Cc1cccc(CN2C(=O)C3(CCNCC3)Nc3ccccc32)c1`: 66.93%.
On to `COc1ccc(C)cc1NC(=O)Nc1cnc(N2CCOCC2)nc1`, for which the “Percent Effect” value is given as 6.993%.
The result for `COc1ccc(C)nc1NC(=O)CCc1c(C)nn(C)c1C` reads -87.92%.
The result for `CC1CCCCN1CCNC(=O)c1ccn(-c2ccc(F)cc2)n1` (centres undefined) reads 33.02%; that for `COc1ccc(Br)c(NC(=O)NCc2cnn(C)c2)c1`, -45%; that for `Cn1cc(C2CC(=O)NC23CCN(C(=O)NC2CC2)CC3)cn1` (centres undefined), -54.83%.
The result for `CN1CC(=O)N(c2ccccc2)CC12CCN(C(=O)CC1CC1)C2.O=C(O)C(F)(F)F` (centres undefined) reads -38.66%; that for `O=C1CC(CNc2cncc(Br)c2)c2ccccc2N1` (centres undefined), 9.989%; that for `O=C(C1CCCC1)N1CCC(C2CCN(Cc3ccc(Cl)cc3)C2)CC1` (centres undefined), 62.77%.
On to `c1ccc(Cn2cc(CNc3ncnc4c3CCNCC4)cn2)cc1`, for which the “Percent Effect” value is -75.72%.
The same measure for `N#Cc1cc(C#N)c(SCC(=O)NCc2ccc(F)cc2)nc1N`: -76.83%.
The same measure for `Cc1cc(NC(=O)NC(C)CN2CCN(c3ccccc3)CC2)on1` (centres undefined): 58.09%; for `Cc1ccccc1CCC1CCCN(C(=O)Cc2cc(=O)[nH]c(N)n2)C1` (centres undefined): -123.2%.
The result for `Cc1nc(C)n(C2CCCN(C(=O)CCCNc3ncccn3)C2)n1` (centres undefined) reads -99.16%.
In the case of `Cc1cccc(OCC(O)CNCc2c(C)nn(C)c2N(C)C)c1` (centres undefined), the “Percent Effect” value was 22.52%.
The same measure for `CCC[C@@H]1CN(C(=O)c2cc(-c3cccs3)n(C)n2)C[C@H]1N(C)C`: -67.73%; for `CN1CCCC1CNC(=O)CCCOCc1ccccc1` (centres undefined): -50.92%; for `O=C(C1CCCN1Cc1nc(-c2ccco2)no1)N1CCSCC1` (centres undefined): -120.3%.
The result for `I.c1cc2c(cc1C1(CNC3=NCCN3)CCCC1)OCCO2` reads 80.88%.
The same measure for `CCOc1ccc(Cl)cc1C(C(=O)O)N1CCCC1` (centres undefined): -0.3366%; for `O=C(O)C(F)(F)F.O=C(O)C(F)(F)F.O[C@@H]1CCN(CC2CCOC2)[C@H]1Cc1cccnc1` (some centres undefined): -68.9%; for `CN(Cc1cc2cc(F)ccc2[nH]1)C(=O)C1CC(=O)N(C2CCCC2)C1` (centres undefined): 12.79%.
In the case of `O=C(CCn1ccc2ccc(F)cc21)/N=c1\[nH]nc(C2CCCO2)s1` (centres undefined), the “Percent Effect” value worked out at -163.8%.
The same measure for `Cc1nc(CC2CCCN(Cc3nc(N)c4ccccc4n3)C2)no1` (centres undefined): 18.93%; for `NC(=O)c1c(SCCN2CCCCC2)sc2c(O)cc(=O)[nH]c12`: 1.518%.
Regarding `Cc1csc2c(=O)n3c(nc12)CCN(C(=O)c1ccnn1C)CC3`, the “Percent Effect” value is given as -147.1%.
The result for `O=C(c1ccc(-c2ccoc2)nc1)N1CCCN(C2CCCCC2)CC1` reads -100.8%; that for `COCCC(=O)N1CCC2(CCCN2Cc2ccccc2)C1` (centres undefined), -58.21%.
The same measure for `CCNc1ncc(CN(Cc2ccccc2)CC(C)CO)cn1` (centres undefined): -11.14%.
The same measure for `COc1ccc(C(C)NCc2cccs2)cc1Cn1cccn1` (centres undefined): 28.81%; for `CN(C)CCN1CCO[C@H]2CN(Cc3ccccn3)C[C@H]21.O=C(O)C(F)(F)F.O=C(O)C(F)(F)F.O=C(O)C(F)(F)F.O=C(O)C(F)(F)F`: 8.318%.
Regarding `CCNC(=O)CN1CCC(OCC2CCCO2)CC1` (centres undefined), the “Percent Effect” value was -42.16%.
The result for `CCN1CC2(CCC1=O)CCN(Cc1cscn1)CC2` reads -71.85%; that for `O=C(NC1CCCN(CCCc2ccccc2)C1)C1=CCCCC1` (centres undefined), -1.379%; that for `Cc1ccnc(N2CCCC(c3nncn3C3CC3)C2)n1` (centres undefined), -51.92%.
The result for `C[C@@H]1CN(C2(C(=O)N3CCNCC3)Cc3ccccc3C2)C[C@H](C)O1` reads 61.74%.
The same measure for `Cc1ccsc1CN(CCN(C)C)C(=O)c1cc2ccccc2[nH]1`: -0.6518%; for `Cc1c(C(C)NCC2CCCC2)cnn1-c1ccc(F)cc1F` (centres undefined): 70.86%; for `CN1CCOC(CNCc2cccc(OC(F)(F)F)c2)C1` (centres undefined): 1.205%.
Take `COC(=O)C(O)C1CCN(Cc2cccc(-n3cccn3)c2)CC1` (centres undefined): the “Percent Effect” value was -42.85%.
The same measure for `COc1cccc(N2C(=O)CC3(CCNCC3)C2=O)c1.Cl`: -133.6%; for `COc1cc(CNc2ccc(C)c(Cl)c2)ccc1OCC(N)=O`: -61.06%.
The same measure for `COc1cnc(N2CCN(C)CC2)nc1-c1ccnn1C`: -14.56%; for `NC(=O)[C@H]1CCCN(c2nccc(-c3c[nH]nc3-c3cccnc3)n2)C1`: -58.34%; for `Cc1occc1C(=O)N1C[C@@H]2OCCN(CCN3CCCC3)[C@@H]2C1.O=C(O)C(F)(F)F.O=C(O)C(F)(F)F`: -96.04%.
The same measure for `Cc1c(C)n(Cc2ccccn2)c2nc3c(c(N)c12)CCCCC3`: 22.61%; for `CC(C(=O)Nc1cc(F)ccc1F)N1CCN(Cc2ncc[nH]2)CC1` (centres undefined): -135.8%; for `COc1ccc(C(O)CN2CC(n3nc(C)cc3C)C2)cc1` (centres undefined): 47.1%.
For `CS(=O)(=O)NC1CCCN(Cc2ccc(OCc3ccccn3)cc2)C1` (centres undefined), the “Percent Effect” value was -34.46%.
The same measure for `CN(C)CCN1CCC(NC2CSCCc3ccccc32)CC1` (centres undefined): 75.4%.
